Measurements reported in PubChem BioAssay AID568 (Sanford-Burnham Center for Chemical Genomics, 2006).
The whole screen tested about 83,000 compounds, of which fewer than 10 were called active. No rule for the calls is given here. These entries were drawn from the full list. Entries with a potency or affinity are not part of this list.

Each compound was assayed against Heat shock cognate 71 kDa protein (Homo sapiens) (UniProt P11142) (assay: Hsc70 inhibitors, probe displacement, primary screen, biochemical, fluorescence polarization (AID 568)). Conditions: mP, at 20 µM, stronger effect = higher value.
Sequence of Heat shock cognate 71 kDa protein (Homo sapiens) (P11142 whole entry, looked up): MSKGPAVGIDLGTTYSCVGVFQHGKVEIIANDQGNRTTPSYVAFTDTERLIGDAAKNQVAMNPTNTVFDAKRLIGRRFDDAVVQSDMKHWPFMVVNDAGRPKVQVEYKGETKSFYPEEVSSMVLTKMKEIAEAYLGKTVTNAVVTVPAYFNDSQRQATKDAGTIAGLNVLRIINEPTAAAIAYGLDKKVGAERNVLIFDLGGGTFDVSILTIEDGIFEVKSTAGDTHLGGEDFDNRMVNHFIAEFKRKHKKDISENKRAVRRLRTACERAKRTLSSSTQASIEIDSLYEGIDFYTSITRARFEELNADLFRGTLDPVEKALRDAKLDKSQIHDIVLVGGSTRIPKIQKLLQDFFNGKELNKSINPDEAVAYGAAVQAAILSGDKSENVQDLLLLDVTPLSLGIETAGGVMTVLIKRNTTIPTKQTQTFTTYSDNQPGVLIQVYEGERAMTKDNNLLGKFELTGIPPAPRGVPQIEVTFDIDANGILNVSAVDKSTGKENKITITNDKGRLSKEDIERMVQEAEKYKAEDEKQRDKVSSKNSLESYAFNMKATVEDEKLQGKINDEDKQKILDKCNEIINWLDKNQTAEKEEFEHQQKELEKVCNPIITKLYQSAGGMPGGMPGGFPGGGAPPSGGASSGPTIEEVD
Sequence of Heat shock cognate 71 kDa protein (Homo sapiens) (P11142 whole entry, looked up): as above

displacement, inactive:
O=C(Nc1cccc(Cl)c1N1CCCC1)c1cc2ccccc2o1 -2.4%
CCOC(=O)C1=NN(c2ccccc2)C2(S1)SC(C(C)=O)=C(C)N2c1ccccc1 (configuration not stated) 3.4%
Cc1noc(C)c1CSc1nnc2cc(C)c3ccccc3n12 -6.7%
Cc1ccc(C(=O)NCc2occc2C(=O)O)o1 2.4%
CCn1c2ccccc2c2nnc(SCC(=O)Nc3ncccn3)nc21 5.9%
COc1ccc(S(=O)(=O)NCC(=O)N(CC(=O)NCC2CCCO2)c2c(C)cccc2C)cc1 (configuration not stated) -3.5%
O=C(Nc1ccncc1)c1cc(F)cc(F)c1 3.6%
c1ccc2sc(N3CCN(Cc4nnnn4CC4CCCO4)CC3)nc2c1 (configuration not stated) 1.7%
Cn1c(SCc2ccc(F)cc2)nnc1-c1cccs1 -5%
CCOc1ccc(C(C#N)N2CCOCC2)cc1OC (configuration not stated) -4.5%
CCCCN(C(=O)c1cc(OC)c(OC)c(OC)c1)C1=CC2CCC(C1)N2C (configuration not stated) -2.2%
Cc1nn(-c2ccccn2)c2nc(-c3cccs3)cc(C(=O)N3CCOCC3)c12 0.1%
Cn1c(SCC(=O)NCc2ccc3c(c2)OCO3)nnc1-c1cccs1 -4.3%
COc1ccc(-c2nc(C)c(C(C)=O)n2O)cc1 3.1%
COC(=O)c1ccc(OCC(=O)c2ccccc2OC)cc1 2.4%
CCOC(=O)c1ccc2nc(NC(=O)c3cccs3)sc2c1 -11.3%
O=C(c1cccc(S(=O)(=O)N2CCCCC2)c1)N1CCN(S(=O)(=O)c2ccc(F)cc2)CC1 7.4%
N#Cc1ccccc1NC(=O)CSc1nnc(-c2ccccc2O)n1-c1ccccc1 -3.5%
CCN(CC)S(=O)(=O)c1cccc(C(=O)Nc2cccnc2)c1 4.9%
CCOC(=O)c1cccc(N2C(=O)C3C(C(=O)NC4CC4)C4(C)C=CC3(O4)C2C(=O)NC(C)(C)C)c1 (configuration not stated) 0.8%
COc1ccc(NC(=O)CSc2nc3ccccc3c(=O)n2CCNC(C)=O)cc1 1%
CC(C)c1ccc(-c2nnn(Cc3nc4ccccc4s3)n2)cc1 7.9%
CC1=C(C(=O)N2CCOCC2)C(c2cccs2)NC(=O)N1 (configuration not stated) 1.5%
Cc1c(NC2=NC(C)(C)Cc3ccccc32)c(=O)n(-c2ccccc2)n1C -0.6%
CCc1ccccc1NC(=O)N[C@@H](C)C(=O)O 4.3%
CCCCNC(=S)NNC(=O)c1ccco1 4%
CC1=C(C(=O)OC(C)C)C(c2c[nH]c3ccccc23)n2ncnc2N1 (configuration not stated) 4.3%
CNS(=O)(=O)c1cccc2cccnc12 5.1%
Cc1ccc(C)c(-n2c(SCC(=O)NCC3CCCO3)nnc2-c2ccoc2C)c1 (configuration not stated) -2.3%
O=C1C2C3C=CC(C3)C2C(=O)N1c1ccc2ccccc2n1 (configuration not stated) 6.3%
CCOC(=O)c1c(NC(=O)CSc2nnc(-c3cccnc3)o2)sc2c1CCC2 -5%
Cn1c(CNC(=O)c2cccs2)nnc1SCC(=O)Nc1ccc(Cl)cc1 1.1%
COc1ccc(Br)cc1CNC(=O)CCc1nc(-c2ccccc2F)no1 0%
COC(=O)c1[nH]nc2c1C(=O)N(C1CCCCC1)C2=O 2.9%
CCCC1CCC(C2=N/C(=C\c3ccc(OC)c(OC)c3)C(=O)O2)CC1 (configuration not stated) -5%
Cn1c(CCN2CCN(c3ccccc3)CC2)nc2cc(NC(=O)c3ccco3)ccc21 0.4%
O=C(COC(=O)c1cccnc1)c1ccc(Cl)c(Cl)c1 -1.2%
CCn1c(COc2ccccc2C)nnc1SCC(=O)CC(=O)Nc1ccccc1 2.2%
CN(Cc1ccccc1)C(=O)c1ccc2c(c1)OCCO2 0.2%
Cn1cc(S(=O)(=O)CC(=O)Nc2ccc3c(c2)OCCO3)c2ccccc21 7.1%
NC(=O)c1ccccc1N/C=C/C(=O)c1ccco1 5.3%
CCN1CCN(CCCNC(=O)C2CCCN(c3nnc(-n4cccc4)s3)C2)CC1 (configuration not stated) 7%
Cc1ccc2oc(=O)c3cnn(CC(=O)NCCN4CCOCC4)c3c2c1 2.8%
Cc1c(C(=O)O)oc2ccc(S(=O)(=O)NCc3ccccc3)cc12 -0.1%
COc1ccc(C(c2nnnn2Cc2cccs2)N2CCN(c3ccccc3F)CC2)cc1 (configuration not stated) -2.2%
CC(=O)NCCn1c(SCC(=O)NCCC2=CCCCC2)nc2ccccc2c1=O -4.3%
Cc1cc(C)cc(N(C(=O)c2ccc3c(c2)OCO3)C2C=CS(=O)(=O)C2)c1 (configuration not stated) -3.3%
CCN(CC)S(=O)(=O)c1ccc(-c2nnc(SCc3nnc(-c4ccc(C)cc4)o3)n2CC)cc1 -2.9%
CC(C)(C)C(=O)CNS(=O)(=O)c1ccc(S(=O)(=O)NC2CCCC2)cc1 2.7%
Cc1ccc(OC(C)C)c(CN(CCO)CCO)c1 -3.1%
COc1ccc(S(=O)(=O)N2CCSC2c2ccc(N)cc2)cc1 (configuration not stated) 2.5%
CSc1nn(CCc2ccncc2)c(=S)s1 -0.7%
COc1cc(NC(=O)c2cc(C)on2)cc(OC)c1OC 8%
N#C/C(=C\Nc1ccc2c(c1)OCCO2)c1nc2ccccc2[nH]1 -23.3%
CC(C)c1[nH]nc2c1C(Cc1ccccc1)C(C#N)=C(N)O2 (configuration not stated) 5.2%
COc1ccccc1N1CCN(C(=O)c2c(-c3ccccc3Cl)noc2C)CC1 -6.4%
CC(=O)Nc1ccc(S(=O)(=O)Nc2cccc(N(C)S(C)(=O)=O)c2)cc1 -0.7%
CCOc1ccc(S(=O)(=O)Nc2ccccc2SC)cc1 -1.7%
NC(=O)c1ccsc1NC(=O)COc1ccccc1 9.1%
COC(=O)c1c(NS(C)(=O)=O)sc2c1CCCC2 3.6%
COc1ccc(NC(=O)CCn2nc(C)cc2C)cc1 -4.3%
O=C(CSc1nnc(Cn2c(=O)sc3ccccc32)n1CCc1ccccc1)N1CCCC1 1.9%
